High-throughput results deposited in PubChem by National Center for Advancing Translational Sciences (NCATS).
Sampled rows, rich in hits. Any-hit rate of the full collection: about 10%.
VDR inh: vitamin D3 receptor (human) inhibition. VDR-SRC2-3 peptide fluorescence polarization, 2 h. P11473. Potency, µM, without a hit: max response, negative = inhibition, actives largely listed as inhibitors. actives 0.93% (n = 400,000); also: potency is read from the fitted curve at half-maximal effect
Target sequence (P11473 whole entry, looked up): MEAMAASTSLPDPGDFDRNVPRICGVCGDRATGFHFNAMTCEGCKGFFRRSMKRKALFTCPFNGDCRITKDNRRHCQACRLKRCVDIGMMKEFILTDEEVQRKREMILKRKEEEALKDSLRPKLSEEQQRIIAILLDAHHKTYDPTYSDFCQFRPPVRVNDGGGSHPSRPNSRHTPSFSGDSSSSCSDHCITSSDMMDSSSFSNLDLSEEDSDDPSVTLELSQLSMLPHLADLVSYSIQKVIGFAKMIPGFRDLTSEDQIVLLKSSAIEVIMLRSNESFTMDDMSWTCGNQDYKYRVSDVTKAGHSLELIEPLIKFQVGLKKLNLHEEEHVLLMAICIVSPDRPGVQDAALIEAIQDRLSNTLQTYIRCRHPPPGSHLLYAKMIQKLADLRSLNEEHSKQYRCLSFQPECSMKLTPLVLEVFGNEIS
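Measured by FP: displacement of SRC2-3 coactivator peptide from VDR by library compounds, following a two-hour ambient incubation.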
Sfp PPTase inh: Sfp phosphopantetheinyl transferase inhibition | Biochemical Sfp PPTase activity, qHTS | actives 3.5% (n = 310,000) | Potency, µM, without a hit: largest response in the series, negative = inhibition, most hits filed as inhibitors;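 also: the enzyme is Sfp with the accession as filed and its product quenches rhodamine fluorescence; potency is read from the fitted curve at half-maximal effect; 0% = enzyme reaction without inhibitor and -100% = no enzyme wells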
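Step 1, compound plus 15 nM Sfp-PPTase, 15 min, room temperature. Step 2, add rhodamine-CoA (5 uM) and BHQ-2-YbbR (12.5 uM). Step 3, read 525/598 nm fluorescence at 0 and 30 min.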
MmCpn inh: blocks the Methanococcus maripaludis chaperonin Mm-Cpn. actives 0.031% (n = 330,000). Potency, µM (highest dose often 76.9 µM), for inactives: top-dose activity, negative = inhibition, most hits filed as inhibitors. purified Mm-Cpn ATPase, ADP Transcreener TR-FRET; also: potency is read from the fitted curve at half-maximal effect; nearly all actives have a fitted effect of over 80% in size
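Quantitative HTS used 25 nM Mm-CPN and 10 uM ATP in magnesium/KCl Tris buffer, pH 7.4, with 1 mM DTT. Hydrolysis ran 30 min at 37°C; ADP was read by HTRF.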
CCT modulator: changes cytosolic chaperonin activity. activity change, % (test concentration not listed), hits read low. actives 0.3% (n = 360,000). purified chaperonin ATPase assay, HTRF ADP detection, 30 min. AID 651819; in the data active = activity change below about -30%
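ATPase activity: ADP formed was measured by HTRF Transcreener (665/615 nm ratio) after 30 min at 37 deg C with 10 uM ATP. Compounds screened at one 76 uM concentration against 40 or 20 nM TRiC in Tris pH 7.4/KCl/MgCl2/DTT buffer.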
PLK1 PBD inh: PLK1 (human) polo-box domain binding inhibition; P53350; actives 2.8% (n = 360,000); Potency, µM, without a hit: max response, negative = inhibition, most hits filed as inhibitors; AID 720504; Plk1 PBD binding of FITC phosphopeptide, fluorescence polarization; also: potency is read from the fitted curve at half-maximal effect; series mostly up to about 57 µM; nearly all actives have a fitted effect of over 65% in size
G9a block: G9a (human) methyltransferase inhibition; Q96KQ7; G9a H3K9 monomethylation, AlphaScreen, 2 h; Potency, µM (series often up to 102 µM), for inactives: at the highest dose activity, negative = inhibition, hits mostly inhibitors; actives 8.8% (n = 350,000); AID 504332; also: potency is read from the fitted curve at half-maximal effect; nearly all actives have a fitted effect of over 75% in size
Target sequence (Q96KQ7 913-1193 limits assumed): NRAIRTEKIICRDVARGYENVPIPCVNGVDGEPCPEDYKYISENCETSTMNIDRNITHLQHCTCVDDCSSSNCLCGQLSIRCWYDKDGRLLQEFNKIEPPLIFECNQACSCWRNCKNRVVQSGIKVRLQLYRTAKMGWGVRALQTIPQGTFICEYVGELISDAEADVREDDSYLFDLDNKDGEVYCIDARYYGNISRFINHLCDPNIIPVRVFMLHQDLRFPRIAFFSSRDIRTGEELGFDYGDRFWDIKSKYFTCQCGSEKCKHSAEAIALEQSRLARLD
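AlphaScreen read-out: biotin-H3K9 peptide (500 nM) methylation by 20 nM enzyme with 20 uM SAM, 2 h at room temperature after 15 min compound preincubation; anti-monomethyl H3K9 antibody plus donor/acceptor beads, 10 min dark.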
The depositor's hits bear a star; ? = inconclusive; / = no result shown; ! = a repeat was not active; [ ] = dose if it differs, or a comment. Unless noted, calls follow the shape of the dose curve; as a rule, active = well fitted curve in the direction sought with a large enough effect; inconclusive = small, poorly fitted or top-dose-only effect, or another doubt; inactive = no such curve, though single readings can be large; an effect the other way counts as inactive or inconclusive. Unless noted, % is scaled to controls: 0 for no effect and ±100 for the full control effect.

SMILES	VDR inh	Sfp PPTase inh	MmCpn inh	CCT modulator	PLK1 PBD inh	G9a block
O=[N+]([O-])c1ccccc1-c1ccc(C(=S)N2CCCCC2)o1	?	25µM*	1%	-5	-19%	20µM*
CC(=O)N1CCCc2cc(S(=O)(=O)N3CCN(c4ccc(F)cc4)CC3)ccc21	-3%	/	/	/	/	58%[59 µM]
COc1ccc(C2/C(=C(/O)c3ccccc3)C(=O)C(=O)N2C)cc1OC (configuration not stated)	13%	0%	2%	1	0%	45µM*
Cc1ccc(OCC(O)CN2CC3(C)CC2CC(C)(C)C3)cc1 (configuration not stated)	-22%	-26%	-22%	-1	-6%	20µM*
Cc1cc(/C=N/n2cnnc2)c(C)n1-c1ccc(OCc2ccc(Cl)cc2Cl)cc1	2%	35µM*	0%	-3	-6%	16%[12.7 µM]
Cc1cc(NC(=O)c2cccn2-c2nnc(N3CCCCC3)s2)ccc1Br	14%	/	/	/	/	-24%[59 µM]
O=C(CN1CCN(Cc2ccc3c(c2)OCO3)CC1)N1CCc2[nH]c3ccc(F)cc3c2C1	-4%	0%	2%	1	-9%	?
CC1CCC(NCC(=O)Nc2cccc(S(N)(=O)=O)c2)CC1 (configuration not stated)	-2%	-27%	-3%	2	-4%	10µM*
CCCCN(CC)CCOc1cccc2ccccc12	-11%	?	/	/	/	39%[59 µM]
CS(=O)(=O)c1cccc(-c2nnc(NC(=O)C3=COCCO3)o2)c1	-4%	/	-2%	-2	4%	35µM*
COc1ccc(NC(=O)Cn2ncc3c([nH]c4ccccc43)c2=O)cc1Cl	-6%	/	/	/	/	8%[59 µM]
CCOC(=O)C1CCN(C(=O)c2c(C)oc3c2C(=O)c2ccccc2C3=O)CC1	-24%	-26%	1%	-5	-4%	50µM*
CN1CCN(C(=O)c2ccc3c(c2)N(Cc2ccccc2)CCS3)CC1	-8%	-5%	0%	1	-7%	/
COc1ccc(N2CCN(c3ncnc4scc(-c5ccc(F)cc5)c34)CC2)cc1	12%	4%	-4%	-2	-3%	10µM*
CC(NC(=O)Cn1cc(C(=O)C2CC2)c2ccccc21)c1ccccc1 (configuration not stated)	-24%	14%	2%	-4	30µM*	16%[59 µM]
CSc1ccccc1C(=O)N1CCN(c2ccc(F)cc2)CC1	-3%	-2%	2%	-2	-3%	-14%
CCNC(=O)c1ccc2c(c1)sc1nc(-c3cccc(OC)c3)cn12	5%	/	/	/	/	-27%[59 µM]
Cc1n[nH]c(=O)c2c(NC(=O)CSc3nc4ccccc4c(=O)n3C(C)C)oc(C)c12	0%	13%	1%	-4	-7%	56µM*
COc1ccccc1-c1ccc2ncnc(Nc3ccccc3)c2c1	-24%	-6%	/	/	/	-39%[0.501 µM]
COc1ccc2cc3cc(C(=O)N4CCN(c5ccccc5F)CC4)oc3nc2c1	-22%	/	/	/	/	-19%[59 µM]
COCCNC(=O)C(C)OC(=O)C1=Cc2ccccc2OC1 (configuration not stated)	-22%	12%	2%	0	-10%	/
COc1ccc(N2CC(C(=O)N3CCC4(CC3)CC(=O)c3ccccc3O4)CC2=O)cc1 (configuration not stated)	-4%	/	2%	-56*	-2%	9%[0.501 µM]
CCOc1ccc(C2=Nc3ccccc3C(c3ccc(N4CCOCC4)cc3)=NN2)cc1	-3%	3%	-4%	-4	-5%	/
CC(c1ccccc1)n1c(-c2ccc(Cl)cc2)n[nH]c1=S (configuration not stated)	-12%	-8%	1%	-3	-9%	/
Cc1ccc[n+](C(C(=S)NCc2ccco2)=C([O-])c2ccccc2Cl)c1	8%	/	/	3	2%	/
SMILES	VDR inh	Sfp PPTase inh	MmCpn inh	CCT modulator	PLK1 PBD inh	G9a block
CCCCCCCCCCCCCCCC(=O)OC(CC(=O)O)C[N+](C)(C)C (configuration not stated)	-9%	-24%	1%	0	-20%	32µM*!
Cc1ccc(C)c(N2CCN(CCCNC(=O)c3ccc4nc(N5CCCCC5)sc4c3)CC2)c1	0%	/	/	/	/	?
Cc1cccc(C(=O)N/C(=C/c2ccco2)C(=O)N2CCCCCC2)c1	12%	50µM*	-3%	0	1%	40µM*
Cc1cc(=O)[nH]c(N/N=C/c2ccccc2Cl)n1	7%	-7%	-1%	-4	-12%	40µM*
Cc1cc(=O)oc2c(C(=O)/C=C/c3ccccc3)c(O)ccc12	0%	12%	-1%	3	-11%	-23%[2.33 µM]
CCCOc1ccc(CNC(=O)CN2C(=O)c3cccnc3Oc3ccc(C)cc32)cc1	9%	/	/	/	/	6%[59 µM]
C(=N\Nc1nc(-c2ccccc2)cs1)/c1ccncc1	10%	?	-2%	1	-20%	50µM*
O=c1oc2ccccc2nc1/C=C(O)/C=C/c1ccc(F)cc1	-26%	79µM*	0%	-1	3%	45µM*
CCn1c(=O)c(C(=O)Nc2ccc(C(C)=O)cc2)nc2ccccc21	7%	/	/	/	/	4%[59 µM]
O=C(O)c1ccc(NC(=S)NC(=O)c2ccc(-c3ccc(Br)cc3)o2)cc1	?	45µM*	-5%	-2	?	40µM*
COC(=O)C(/C=C/C(C)Cc1cc(Br)cc(OCc2ccccc2)c1OC)OCc1ccccc1 (configuration not stated)	/	-14%	/	/	/	/
Nc1nonc1C(=O)N/N=C/c1ccc(-c2ccc(Cl)c(C(=O)O)c2)o1	-2%	8.9µM*	-4%	-7	-12%	32µM*
N#Cc1nc(COc2ccccc2)oc1N1CCC(Cc2ccccc2)CC1	6%	-25%	-1%	-2	-3%	13µM*
CCOC(=O)c1cc(-c2ccccc2)n(-c2cccc(C(=O)N(CC)c3ccccc3)c2)c1C	-1%	/	/	/	/	?
CCCCNC(=O)CCn1c(=O)c2cccn2c2cccnc21	6%	/	/	/	/	40%[59 µM]
Cc1cccc(NC(=O)NNC(=O)c2ccc(C)c([N+](=O)[O-])c2)c1	-6%	4%	0%	-15	-10%	/
Cc1ccc2nc(CC(O)(c3ccccc3)c3ccccc3)ccc2c1	/	/	/	0	3%	/
Cc1ccc(CSc2ncc(Cl)c(C(=O)NCc3ccccc3)n2)cc1	6%	/	/	/	/	2%[59 µM]
CSCC[C@H](NC(=O)[C@@H]1CCCN1C(=O)CNC(=O)[C@H](CCCCN)NC(=O)[C@H](Cc1cnc[nH]1)NC(=O)[C@H](CO)NC(=O)[C@H](CC(C)C)NC(=O)[C@H](CCCN=C(N)N)NC(=O)[C@@H]1CCCN1C(=O)[C@H](CCCN=C(N)N)NC(=O)[C@@H]1CCC(=O)N1)C(=O)N1CCC[C@H]1C(=O)N[C@@H](Cc1ccccc1)C(=O)O	12%	6%	/	/	/	/
CC1(C)CC(=O)C(Br)=C(O)C1	-10%	3%	2%	2	?	?
CCOC(=O)c1sc(N(Cc2ccccc2)C(=O)CCl)nc1C	?	-31%	-4%	0	-22%	40µM*
CCCn1c(CC)nc([N+](=O)[O-])c1S(=O)(=O)c1ccccc1	?	8%	-4%	-4	?	16%[59 µM]
CC1CCC(C(C)C)C(OC(=O)Cn2c(-c3ccc(F)cc3)[n+](C)c3ccccc32)C1 (configuration not stated)	-15%	-9%	1%	-4	-9%	25µM*
Cc1ccc(CNC(=O)C2CC(c3cc(C(F)(F)F)cc(C(F)(F)F)c3)=NO2)o1 (configuration not stated)	-25%	56µM*	1%	-2	-11%	3%[12.7 µM]
COc1n[nH]c(C(=O)NCc2ccccc2)c1[N+](=O)[O-]	7%	-5%	-1%	0	-9%	56µM*
NCCS	22µM*	79µM*!	-1%	-3	?	14µM*
